For some assays here: Measured potencies and affinities stand elsewhere.
Columns and labels:
Design in all cases: scale not given: direction of the effect not stated beside the values
[1] = target: Protein translocase subunit SecA (Escherichia coli (strain K12)) (UniProt P10408); assay: Assay to Identify E. coli SecA ATPase Inhibitors; assay type: functional; conditions: 30 µM
[2] = target: T1, Ubiquitin-activating enzyme e1, putative (Leishmania donovani (strain BPK282A1)) (UniProt E9BSI1); assay: Leishmania donovani Ubiquitin Activating Enzyme (LdE1); assay type: functional; conditions: 30 µM
T1 sequence (whole entry): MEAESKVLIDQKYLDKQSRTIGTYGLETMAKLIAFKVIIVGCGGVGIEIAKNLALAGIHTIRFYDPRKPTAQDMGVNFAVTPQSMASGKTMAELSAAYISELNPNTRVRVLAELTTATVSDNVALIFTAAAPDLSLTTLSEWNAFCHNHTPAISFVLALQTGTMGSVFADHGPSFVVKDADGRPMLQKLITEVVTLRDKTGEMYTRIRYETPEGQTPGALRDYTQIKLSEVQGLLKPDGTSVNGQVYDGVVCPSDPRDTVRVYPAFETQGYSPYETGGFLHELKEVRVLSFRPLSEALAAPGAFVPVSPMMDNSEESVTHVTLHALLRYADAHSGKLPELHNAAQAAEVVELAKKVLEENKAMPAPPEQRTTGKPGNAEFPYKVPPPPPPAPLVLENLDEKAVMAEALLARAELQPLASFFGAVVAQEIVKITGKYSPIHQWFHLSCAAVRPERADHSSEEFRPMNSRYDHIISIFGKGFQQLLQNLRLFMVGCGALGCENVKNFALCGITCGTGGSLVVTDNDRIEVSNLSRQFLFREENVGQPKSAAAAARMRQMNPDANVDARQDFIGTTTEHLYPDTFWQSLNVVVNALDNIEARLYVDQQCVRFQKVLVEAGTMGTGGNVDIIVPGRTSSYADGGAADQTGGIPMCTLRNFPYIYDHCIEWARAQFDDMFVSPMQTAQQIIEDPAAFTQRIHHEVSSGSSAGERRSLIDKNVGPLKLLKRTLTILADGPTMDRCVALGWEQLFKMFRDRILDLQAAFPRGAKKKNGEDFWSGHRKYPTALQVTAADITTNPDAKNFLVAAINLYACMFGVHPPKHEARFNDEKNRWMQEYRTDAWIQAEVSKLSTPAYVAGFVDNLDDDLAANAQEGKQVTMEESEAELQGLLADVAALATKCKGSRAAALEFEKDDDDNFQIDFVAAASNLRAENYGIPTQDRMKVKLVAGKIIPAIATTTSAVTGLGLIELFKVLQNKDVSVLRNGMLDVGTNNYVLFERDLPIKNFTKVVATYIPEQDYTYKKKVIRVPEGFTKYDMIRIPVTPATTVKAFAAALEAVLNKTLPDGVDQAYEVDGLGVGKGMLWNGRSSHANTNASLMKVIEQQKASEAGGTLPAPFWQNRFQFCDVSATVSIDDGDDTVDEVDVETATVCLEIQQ

[3] = target: AMP-activated protein kinase, AMPK (Homo sapiens) (UniProt P54646+O43741+P54619+Q9UGJ0+Q9Y478+Q13131+Q9UGI9); assay: AMP-dependent Kinase enzyme assay. An in vitro enzyme assay that detects ADP turnover that is directly proportional to AMPK activity. This uses naive AMPK that is activated during the assay with MK-8722; assay type: functional; conditions: 30 µM
[4] = target: Sialic acid-binding Ig-like lectin 9 (Homo sapiens) (UniProt Q9Y336); assay: Hs-Siglec9 ALPHAscreen SOP 20170721; conditions: 10 µM
Trypanosoma cruzi = assay: Trypanosoma cruzi phosphomannomutase and mannose-1-phosphate guanylyltransferase assay; assay type: functional; conditions: 10 µM
[5] = target: T2, Arginase-2, mitochondrial (Homo sapiens) (UniProt P78540); assay: in vitro enzyme assay to detect the production of urea directly proportional to the activity of Arginase II; assay type: functional; conditions: 33.3 µM; also: in the data most compounds retested in dose-response had high values
T2 sequence (whole entry): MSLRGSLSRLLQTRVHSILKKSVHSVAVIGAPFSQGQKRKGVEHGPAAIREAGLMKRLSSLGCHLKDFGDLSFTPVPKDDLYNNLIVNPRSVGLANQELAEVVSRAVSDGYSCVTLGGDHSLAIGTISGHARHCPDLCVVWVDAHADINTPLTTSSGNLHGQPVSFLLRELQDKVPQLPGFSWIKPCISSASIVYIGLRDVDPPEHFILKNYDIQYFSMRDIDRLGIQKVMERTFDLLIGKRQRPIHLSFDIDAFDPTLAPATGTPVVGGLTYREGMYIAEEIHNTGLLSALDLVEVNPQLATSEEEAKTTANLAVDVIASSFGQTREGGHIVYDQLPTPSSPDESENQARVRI

[6] = target: T3, Proteasome subunit beta (Trypanosoma cruzi) (UniProt O96673); assay: Trypanosoma cruzi proteasome chymotrypsin-like activity (TcProtChymo) assay.; also: in the data most compounds retested in dose-response had high values; assay type: functional; conditions: 9.37 µM
T3 sequence (whole entry): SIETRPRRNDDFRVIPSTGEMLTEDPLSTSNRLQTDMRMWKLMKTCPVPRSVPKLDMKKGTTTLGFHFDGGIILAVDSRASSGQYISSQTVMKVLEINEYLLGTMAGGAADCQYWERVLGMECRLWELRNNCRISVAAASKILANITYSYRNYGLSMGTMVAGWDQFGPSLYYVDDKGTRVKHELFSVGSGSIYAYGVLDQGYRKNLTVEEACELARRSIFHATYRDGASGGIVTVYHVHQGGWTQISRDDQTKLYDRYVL

Homo sapiens = organism: Homo sapiens; assay: To identify inhibition of the IFN signalling (Jak-Stat) pathway via expression of an eGFP reporter gene under the control of an IFN-stimulated response element (ISRE) containing MxA promoter.; assay type: functional; conditions: 30 µM
[7] = target: T4, Tyrosyl-tRNA synthetase, putative (Trypanosoma cruzi (strain CL Brener)) (UniProt Q4DSP6); assay: Trypanosoma cruzi tyrosyl tRNA synthetase (TcYRS) _High Tyrosine SOP; assay type: functional; conditions: 30 µM; also: in the data most compounds retested in dose-response had high values
T4 sequence (whole entry): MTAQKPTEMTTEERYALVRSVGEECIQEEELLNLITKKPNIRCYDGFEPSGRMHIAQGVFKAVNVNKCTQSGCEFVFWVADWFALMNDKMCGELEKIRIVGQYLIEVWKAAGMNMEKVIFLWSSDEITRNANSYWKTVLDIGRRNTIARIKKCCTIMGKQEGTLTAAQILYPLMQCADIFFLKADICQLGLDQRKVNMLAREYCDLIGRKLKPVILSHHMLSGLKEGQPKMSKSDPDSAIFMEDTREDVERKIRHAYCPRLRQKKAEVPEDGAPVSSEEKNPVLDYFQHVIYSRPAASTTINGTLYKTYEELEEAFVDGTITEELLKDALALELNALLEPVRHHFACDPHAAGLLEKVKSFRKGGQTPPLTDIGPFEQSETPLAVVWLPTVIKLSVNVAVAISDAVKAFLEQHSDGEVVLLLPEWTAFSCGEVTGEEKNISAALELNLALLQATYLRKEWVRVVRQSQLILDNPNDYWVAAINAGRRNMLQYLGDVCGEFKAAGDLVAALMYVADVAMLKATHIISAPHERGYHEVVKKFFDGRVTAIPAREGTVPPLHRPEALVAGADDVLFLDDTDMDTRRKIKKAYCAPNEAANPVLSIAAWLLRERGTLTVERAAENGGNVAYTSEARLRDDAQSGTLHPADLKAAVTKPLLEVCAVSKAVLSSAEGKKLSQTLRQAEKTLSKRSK

[8] = target: T4, Tyrosyl-tRNA synthetase, putative (Trypanosoma cruzi (strain CL Brener)); assay: Trypanosoma cruzi tyrosyl tRNA synthetase (TcYRS) SOP; assay type: functional; conditions: 30 µM
[9] = target: Chromo domain-containing protein 1 (Saccharomyces cerevisiae (strain ATCC 204508 / S288c) (Baker's yeast)) (UniProt P32657); assay: ScCHD-1 Enzyme Inhibition Assay; assay type: functional; conditions: 30 µM; also: in the data most compounds retested in dose-response had high values
Chain of Chromo domain-containing protein 1 (Saccharomyces cerevisiae (strain ATCC 204508 / S288c) (Baker's yeast)) (P32657 whole entry, the tested form may be a part): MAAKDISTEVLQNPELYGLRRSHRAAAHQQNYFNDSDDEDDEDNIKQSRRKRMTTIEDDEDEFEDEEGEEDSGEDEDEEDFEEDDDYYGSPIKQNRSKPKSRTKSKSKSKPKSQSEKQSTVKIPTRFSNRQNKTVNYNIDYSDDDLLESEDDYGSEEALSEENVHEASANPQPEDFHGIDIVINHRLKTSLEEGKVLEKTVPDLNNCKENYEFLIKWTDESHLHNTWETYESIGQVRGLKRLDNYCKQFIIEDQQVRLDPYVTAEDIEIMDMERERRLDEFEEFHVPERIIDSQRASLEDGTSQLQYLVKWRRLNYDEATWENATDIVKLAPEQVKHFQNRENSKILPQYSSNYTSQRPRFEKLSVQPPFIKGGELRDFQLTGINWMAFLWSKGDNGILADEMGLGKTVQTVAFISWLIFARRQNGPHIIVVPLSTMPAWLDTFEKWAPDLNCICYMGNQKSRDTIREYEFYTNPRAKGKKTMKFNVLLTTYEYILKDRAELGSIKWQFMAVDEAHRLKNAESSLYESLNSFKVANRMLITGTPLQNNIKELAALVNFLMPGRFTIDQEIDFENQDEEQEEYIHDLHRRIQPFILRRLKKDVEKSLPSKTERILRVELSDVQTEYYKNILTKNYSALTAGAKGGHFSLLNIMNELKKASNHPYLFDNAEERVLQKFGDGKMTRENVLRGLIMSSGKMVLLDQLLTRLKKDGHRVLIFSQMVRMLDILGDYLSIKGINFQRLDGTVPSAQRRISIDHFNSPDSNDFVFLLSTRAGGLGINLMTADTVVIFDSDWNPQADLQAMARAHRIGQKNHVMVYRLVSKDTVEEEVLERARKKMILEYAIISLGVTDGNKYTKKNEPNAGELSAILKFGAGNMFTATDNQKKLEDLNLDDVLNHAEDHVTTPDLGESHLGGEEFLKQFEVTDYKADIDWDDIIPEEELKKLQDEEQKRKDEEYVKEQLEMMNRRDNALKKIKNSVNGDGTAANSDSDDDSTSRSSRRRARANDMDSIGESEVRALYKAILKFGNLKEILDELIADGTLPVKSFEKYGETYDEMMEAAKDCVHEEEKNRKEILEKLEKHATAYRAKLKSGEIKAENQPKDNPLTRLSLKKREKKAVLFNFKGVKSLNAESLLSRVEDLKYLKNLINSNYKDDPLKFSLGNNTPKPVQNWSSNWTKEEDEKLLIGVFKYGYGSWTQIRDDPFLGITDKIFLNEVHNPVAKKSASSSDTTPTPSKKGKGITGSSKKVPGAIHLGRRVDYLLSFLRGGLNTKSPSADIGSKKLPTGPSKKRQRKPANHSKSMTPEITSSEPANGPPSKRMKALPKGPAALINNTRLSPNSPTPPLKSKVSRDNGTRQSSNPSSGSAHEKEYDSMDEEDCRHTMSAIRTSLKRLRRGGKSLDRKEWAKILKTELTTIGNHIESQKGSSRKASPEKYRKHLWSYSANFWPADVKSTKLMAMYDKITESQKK

Chain of Protein translocase subunit SecA (Escherichia coli (strain K12)) (P10408 whole entry): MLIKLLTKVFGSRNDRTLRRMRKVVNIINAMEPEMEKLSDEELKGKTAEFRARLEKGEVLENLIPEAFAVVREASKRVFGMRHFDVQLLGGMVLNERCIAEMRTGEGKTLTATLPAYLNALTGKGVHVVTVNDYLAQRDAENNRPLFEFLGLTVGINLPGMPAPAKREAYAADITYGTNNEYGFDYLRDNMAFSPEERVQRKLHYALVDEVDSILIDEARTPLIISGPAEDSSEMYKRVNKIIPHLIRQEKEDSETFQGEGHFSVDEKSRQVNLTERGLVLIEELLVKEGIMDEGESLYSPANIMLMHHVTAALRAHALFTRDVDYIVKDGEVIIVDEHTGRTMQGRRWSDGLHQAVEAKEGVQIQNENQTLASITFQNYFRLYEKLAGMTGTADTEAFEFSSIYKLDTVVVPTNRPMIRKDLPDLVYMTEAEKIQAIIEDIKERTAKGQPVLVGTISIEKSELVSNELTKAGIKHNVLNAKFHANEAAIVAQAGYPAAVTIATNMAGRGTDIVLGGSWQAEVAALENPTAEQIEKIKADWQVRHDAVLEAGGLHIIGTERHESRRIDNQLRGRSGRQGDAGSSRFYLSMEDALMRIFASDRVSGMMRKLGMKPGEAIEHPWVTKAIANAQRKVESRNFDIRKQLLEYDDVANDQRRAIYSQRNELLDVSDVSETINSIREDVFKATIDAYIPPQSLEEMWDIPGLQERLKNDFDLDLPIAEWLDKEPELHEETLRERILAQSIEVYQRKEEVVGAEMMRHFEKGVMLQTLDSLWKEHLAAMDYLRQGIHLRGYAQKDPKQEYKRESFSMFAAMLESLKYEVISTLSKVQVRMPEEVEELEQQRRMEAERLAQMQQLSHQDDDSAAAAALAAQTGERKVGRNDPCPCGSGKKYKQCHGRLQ
Chain of Sialic acid-binding Ig-like lectin 9 (Homo sapiens) (Q9Y336 whole entry): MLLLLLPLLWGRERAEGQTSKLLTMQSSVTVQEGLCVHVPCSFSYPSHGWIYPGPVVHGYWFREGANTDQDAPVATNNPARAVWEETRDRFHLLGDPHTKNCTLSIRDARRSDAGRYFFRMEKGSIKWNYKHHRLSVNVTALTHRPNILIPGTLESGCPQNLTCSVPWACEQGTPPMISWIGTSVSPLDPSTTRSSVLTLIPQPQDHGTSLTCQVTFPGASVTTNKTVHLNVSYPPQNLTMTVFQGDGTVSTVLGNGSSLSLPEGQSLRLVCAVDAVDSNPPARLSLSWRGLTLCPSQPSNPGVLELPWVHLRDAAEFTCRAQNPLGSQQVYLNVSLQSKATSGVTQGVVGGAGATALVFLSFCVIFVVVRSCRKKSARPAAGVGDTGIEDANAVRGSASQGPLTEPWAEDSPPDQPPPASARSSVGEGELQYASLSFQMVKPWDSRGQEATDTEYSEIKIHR

Compound	Percent Effect [1] [%]	Percent Effect [2] [%]	Percent Effect [3] [%]	Percent Effect [4] [%]	Percent Effect (Trypanosoma cruzi) [%]	Percent Effect [5] [%]	Percent Effect [6] [%]	Percent Effect (Homo sapiens) [%]	Percent Effect [7] [%]	Percent Effect [8] [%]	Percent Effect [9] [%]
COc1ccc(CCN2CCCC(Cn3nc(C)nc3C)C2)cc1 (configuration not stated)	-1.76	-11.4	-0.842	1.01	2.77	-2.8	8.58	-4.76	8.33	10.1	-19.5
Cc1cccc(Nc2nccnc2C2CCCN2CC(=O)N(C)C)n1 (configuration not stated)	-5.74	8	-0.423	3.06	5.32	-3.5	-3.08	1.25	4.25	6.41	3.88
CCc1ccc(C(=O)N2CCC(c3nncn3CC)CC2)cc1	-10	18.4	-9.82	-0.88	7.3	-5.92	7.57	5.31	3.19	15.6	-9.19
C[C@@H]1CN(C2(C(=O)N3CCCCCC3)Cc3ccccc3C2)C[C@H](C)O1	-2.48	6.94	-6.6	11	6.51	3.97	-0.702	-2.77	2.1	2.56	-1.63
Cc1ccc(F)cc1NC(=O)NCC(C)N1CCOCC1 (configuration not stated)	-1.78	18.9	0.541	-0.431	0.391	1.25	9.55	14.3	11.9	18.3	3.74
Cc1cccc(-c2ccc(C(=O)NCCN(C)C3CC3)c(=O)[nH]2)c1	-4.4	0	-7.73	-0.0788	-4.43	4.41	-0.721	19	0.493	6.17	-1.94
CC(C)c1ncc(CN2CCCC(CO)C2)cn1 (configuration not stated)	-1.56	1.35	11.1	9.9	-6.32	1.16	3.59	-1.15	1.07	1.3	-0.548
Cc1[nH]c(=O)[nH]c(=O)c1CN1CCCC(CCc2ccccc2)C1 (configuration not stated)	-1.15	2.7	-3.11	8.59	-5.02	0.952	18.1	-0.602	4.76	17.1	-3.68
COc1cnc(C2(O)CCN(C(=O)c3cccnc3)CC2)c(OC)n1	-4.3	4.05	11.7	7.31	-1.78	-0.696	-0.156	-1.41	5.38	6.49	-4.19
CC(C)(C)c1n[nH]c(C2CN(C(=O)c3csnn3)CCO2)n1 (configuration not stated)	-8.03	18.4	-1.35	7.53	7.5	1.18	2.4	6.98	6.38	15.6	-19.5
CCNc1cc2c(nn1)CCN(C(=O)Cc1noc3ccccc13)C2	-6.38	13.2	-1.77	6.44	5.51	0	-3.47	5.21	4.43	16.1	-4.69
CC(CN1CCC2(CC1)c1nc[nH]c1CCN2S(C)(=O)=O)C(F)(F)F (configuration not stated)	-5.83	4.17	-4.55	0.526	-2.62	-1.77	8.07	-8.95	3.16	2.56	-1.32
Cc1nn(C)c(C)c1C1CCCN1Cc1nc(C2CC2)no1 (configuration not stated)	-2.91	16.2	0.977	-3.54	6.22	-0.924	15.6	16.5	5.94	18.3	-7.69
COc1ccccc1OCc1cc(C(=O)N2CC(O)C2)n[nH]1	-4.46	4.17	141	-2.11	-0.875	3.09	6.49	1.4	4.21	10.3	-1.24
Cc1ccc2cc(CNCCCN3CCOCC3)c(=O)[nH]c2c1	-3.73	4.05	11.3	5.46	0.395	-0.696	6.08	12	5.38	9.09	-7.66
Cc1cc(C)c(CNC(=O)N2CCN(c3cnccn3)CC2)c(=O)[nH]1	-7.87	18.4	-1.35	2.54	6.96	-1.53	12.2	11.3	3.43	9.76	-9.64
Cn1cc(CNCCn2cccn2)c(-c2cccnc2)n1	-3.75	0	-3.89	-4.32	-1.66	0.744	13.8	-1.72	-1.07	1.24	2.43
CCN(Cc1ccccc1)C(=O)CN1CCCC(Cn2cncn2)C1 (configuration not stated)	-8.07	21.1	-3.72	18.3	3.64	2.16	8.38	-4.88	-4.43	23.5	-6.71
COc1cccc(CNC(CN2CCN(C)CC2)c2ccccc2)c1 (configuration not stated)	-5.66	5.41	-4.3	-1.53	-6.75	1.74	9.19	11.2	1.07	3.7	-3.35
Cc1cc(C)n(CC2CCCN2CC(=O)NC2CCOCC2)n1 (configuration not stated)	-8.59	10.4	1.94	3.84	-3.93	2.13	3.21	-10	1.94	9.76	-3.99
CC(C)Cc1noc(CN(C)C(=O)C2COc3ccccc3C2)n1 (configuration not stated)	-3.93	5.2	-1.17	6.48	-0.0983	-27.6	14.3	-9.36	-1.07	13.6	0.431
CCOCC1CN(C)Cc2cnn(CC3CCCC3)c21 (configuration not stated)	0.927	5.48	0.312	7.92	7.14	2	9.68	-29.3	7.29	11.1	-3.7

From ChEMBL document CHEMBL3988442, “University of Dundee, Small-Polar-MMV Screening Library” (2021)
